Data from PubChem BioAssay AID651718 (The Scripps Research Institute Molecular Screening Center, 2012).
Screen size: about 360,000 compounds; about 2,700 (0.75%) were called active. The full list was thinned out, with actives kept by preference. Values without a mark were called inactive. Rule as the data show it: active = inhibition above about 4.5%; inactive = the rest.

System: Methionine sulfoxide reductase A (Bos taurus)
Assay: inhibition of methionine sulfoxide reductase A – biochemical, absorbance, bovine, HTS, primary screen (AID 651718);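 also: 0% = vehicle wells with enzyme and 100% = reference inhibitor wells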
Settings: purified bovine MsrA, absorbance read-out; at 15.5 µM; active compounds read high

Compound	inhibition
Cc1nnsc1C(=O)N/N=C/c1cccc(C(F)(F)F)c1	-1.17%
COc1ccc(/C=C(\C#N)C(=O)ONC2=NCCCCC2)cc1	1.44%
CSc1nc(N(C)NC(=O)c2cccc(C)c2)c2ccccc2n1	0.74%
Cc1ccc(OCCCC(=O)Nc2ccc(N3CCOCC3)cc2)cc1	-1.28%
Cc1ccc(CSc2nsc(C)c2C#N)cc1	0.38%
Cc1cc(NCc2ccco2)n2c(nc3ccccc32)c1C#N	-0.85%
COc1ccc(C(=O)Nc2c(N)nc(SCC(=O)N3CCC(C)CC3)[nH]c2=O)cc1OC	-1.43%
COc1ccc(CN2CCNC(=O)C2CC(=O)N(C)Cc2ccccn2)cc1OC (centres undefined)	-0.62%
O=C(COC(=O)/C=C/c1cn(-c2ccccc2)nc1-c1cccnc1)Nc1ccc(Cl)cc1Cl	0.05%
Cc1cc2c(nc1C)CCCN2C	0.48%
CC(Nc1ccc([N+](=O)[O-])cc1[N+](=O)[O-])c1ccccc1 (centres undefined)	35.6% (active)
COC(=O)C1=C(C(=O)OC)C2C=C(C(C)C)C1C(=O)C2(C)O (centres undefined)	0.16%
C=CC[C@]12C[C@@]3(O[C@H](c4ccc(C(F)(F)F)cc4)N=C3C[C@H](c3ccc(OC)cc3)[C@H]1C)N(C1CCN(Cc3ccccc3)CC1)C2=O	0.32%
CCc1nc2ccc(C(=O)N3CCN(c4cccc(Cl)c4)CC3)cc2nc1CC	0.35%
CC(C)C[C@H]1CN([C@@H](Cc2ccccc2)CN2CCC[C@@H]2CN2C(=O)C(=O)NC[C@@H]2Cc2ccc(O)cc2)C(=O)C(=O)N1CCc1ccccc1	-0.32%
CCN(CC)C(=O)c1sc(NC(=O)c2ccco2)c(C#N)c1C	4.94% (active)
COc1cccc(CC(=O)N2CCN(C(=O)C(=O)c3cccc(C(F)(F)F)c3)CC2)c1	-0.48%
CCn1cnc2scc(-c3ccc(C)c(C)c3)c2c1=O	0.83%
CC(C)C[C@H](NC(=O)CC1CCCC1)C(=O)N1CCC[C@H]1C(=O)NCc1ccccc1	0.9%
Cc1ccc(-c2noc(CC(c3ccccc3)c3ccccc3)n2)cc1	0.66%
Nc1nc2c(ncn2[C@@H]2O[C@H](C(=O)N[C@H](Cc3ccccc3)C(=O)NCC3CCCCC3)[C@@H](O)[C@H]2O)c(=O)[nH]1	0.66%
CC(=NNC(=O)c1ccc2nc[nH]c2c1)c1ccc(Br)cc1	-0.04%
CC(=O)c1ccc(S(=O)(=O)NCC2CCN(C(=O)C(=O)c3cccs3)CC2)cc1	0.56%
CCOc1cc(/C=N/NC(=O)c2cccc(S(=O)(=O)N3CCOCC3)c2)ccc1OCC(=O)N(C)C	4.25%

Compound	inhibition
CNC(=O)/C(=C\C=C\c1ccccc1)NC(=O)c1ccc([N+](=O)[O-])cc1	5.69% (active)
C(=N/Nc1cc(N2CCOCC2)nc(N2CCOCC2)n1)/c1ccccc1	5.01% (active)
CC1(C)OC(=O)C2=C(CC(CCc3ccccc3)OC2c2ccc(Cl)cc2)O1 (centres undefined)	0.43%
Oc1c(C(c2ccco2)N2CCC3(CC2)OCCO3)sc2ncnn12 (centres undefined)	1.08%
CCOC(=O)/C(C#N)=C\c1c(C)cc(C)c(COC(C)=O)c1C	0.74%
O=C(CCC(=O)N/N=C/c1ccc(Br)o1)N/N=C/c1ccc(Br)o1	1%
Cc1ccc(S(=O)(=O)Nc2nc(C)cc(N/N=C/c3ccc(O)cc3)n2)cc1	9.28% (active)
COc1ccc(-n2nnnc2SCC(=O)c2ccc(OC)c(OC)c2)cc1	1.76%
CCN1C(=O)N[C@@H]2C[C@H](C(=O)N3CCCC3)[C@H](C)[C@H](c3ccccc3)C[C@@H]21	-0.32%
COCc1cc(N2CCN(C(=O)OC(C)(C)C)C[C@@H]2C)ccc1N1CCN(Cc2ccccc2)[C@H](C)C1	-0.33%
O=C(NCc1ccccc1)[C@H]1CCCN1C(=O)[C@H]1CCCN1C(=O)N1CCOCC1	-0.41%
Cc1ccc(S(=O)(=O)Nc2nc(C)cc(-n3nc(C)cc3C)n2)cc1	-0.42%
CC(N=Cc1nc(-c2ccccc2)oc1O)c1ccccc1 (centres undefined)	5.77% (active)
Cc1cccc(-n2c(N)c(C(=O)N3CCN(C)CC3)sc2=S)c1	2.37%
Cc1ccc(S(=O)(=O)N(C)c2ccc(OCC(=O)NC3=NCCS3)cc2)cc1	-0.97%
COc1cccc(CNC(=O)[C@H]2CCCN2C(=O)[C@H]2CCCN2C(=O)c2cc(F)cc(F)c2)c1	0.79%
Cc1cc(C)c(S(=O)(=O)NCC(c2ccc3c(c2)OCO3)N2CCOCC2)c(C)c1 (centres undefined)	-0.85%
COc1ccc(/C=C(/NC(=O)c2ccccc2)C(=O)Nc2cccc(C(=O)O)c2)cc1	1.96%
CCCOc1ccc(/C(O)=C2/C(=O)C(=O)N(CCN(C)C)C2c2ccc(OC)c(OC)c2)cc1 (centres undefined)	1.66%
COCCN(C(=O)C(C)C)c1nnc(-c2ccc(C(C)(C)C)cc2)s1	-0.05%
O=C(/C=C/Sc1ncn[nH]1)c1ccc(Cl)cc1	5.19% (active)
COc1ccccc1-c1cnn2c(N3CCOCC3)cc(C)nc12	1.96%
CCCCOC(=O)CCCc1ccc([N+](=O)[O-])cc1[N+](=O)[O-]	4.36%
CC(C)(C)C(c1nc2ccccc2[nH]1)n1c(Cc2csc3ccccc23)nc2ccccc21 (centres undefined)	-0.41%

Compound	inhibition
CN1CCCCC(NC(=O)C(C)(C)C)C1=O (centres undefined)	0%
Cc1ccc(/C=N/NC(=S)NC2CCCCC2)o1	4.73% (active)
O=C(Nc1ccccc1N1CCOCC1)c1ccncc1	1.2%
S=c1[nH]nc(-c2ccccc2)n1/N=C/c1c[nH]c2ccccc12	5.73% (active)
Cc1cc2c(cc1C)NC1(C[C@H]3CCC(=O)N4CC[C@@H](C1)[C@@H]34)C(=NC(C)(C)CC(C)(C)C)N2 (some centres undefined)	0.45%
CC(C)CNc1cccc2c1S(=O)(=O)N[C@H](C)CO2	0.24%
CCN(C(=O)CSc1nnc(-c2ccncc2)o1)c1ccccc1	-1.04%
Cc1cc2c(C)nc(N/N=C/c3ccccc3)nc2o1	3.05%
CCN(c1ccccc1)S(=O)(=O)c1ccc2[nH]c(=O)[nH]c2c1	2.53%
CCOc1cccc(NC(=O)Cn2nc(-c3ccc4c(c3)OCCO4)ccc2=O)c1	-0.18%
CC(=O)Nc1ccc(S(=O)(=O)N(C)c2ccc(OCC(=O)OCC(=O)N3CCCCC3)cc2)cc1	-0.39%
COc1cccc(C2/C(=C(/O)c3ccc(F)cc3)C(=O)C(=O)N2CCN(C)C)c1 (centres undefined)	2.59%
COC(=O)Cn1cnc2scc(-c3ccc(C)c(C)c3)c2c1=O	4.6% (active)
O=C(N[C@H](Cc1ccccc1)C(=O)N1CCCN(Cc2cccs2)CC1)[C@H]1O[C@@H](n2ccc(=O)[nH]c2=O)[C@H](O)[C@@H]1O	0.08%
O=C1/C(=C\Nc2ccccc2)CCN1c1ncccn1	5.03% (active)
COc1ccccc1CC1(C)C(=O)Nc2ccc(OC(F)(F)F)cc21 (centres undefined)	-0.13%
O=C(Nc1ccc(C(=O)O)cc1)/C(=C/c1ccc([N+](=O)[O-])cc1)NC(=O)c1ccccc1	5.97% (active)
COc1ccc(S(=O)(=O)Nc2ccc3c(c2)C(=O)N([C@H](C)CO)C[C@H](C)[C@@H](CN(C)C)OCCCC[C@H](C)O3)cc1	0.52%
CCCN(CC(=O)Nc1ccccc1OC)C(=O)CCC(=O)c1ccc(F)cc1	-0.69%
N#Cc1ccc(OCCCN2CCC(C(O)(c3ccccc3)c3ccccc3)CC2)c(F)c1	2.13%
CN1C(=O)C(Br)(Br)CC1c1cccnc1 (centres undefined)	1.57%
Cc1c(C(=O)N2CCCc3ccccc32)oc2ccccc12	10.3% (active)
CCOc1cc(/C=N/NC(=O)c2c(C)nc3ccc(Cl)cn23)ccc1O	6.4% (active)
COc1ccc2[nH]c(C(=O)N/N=C/c3cc(OC)c(OC)c(OC)c3)cc2c1	6.03% (active)

Compound	inhibition
COc1ccccc1C(=O)N1O[C@]23C=C[C@]14C[C@@H](O)CC[C@]4(C)C2CC[C@]1(C)[C@@H]([C@H](C)/C=C/[C@H](C)C(C)C)CC[C@H]13 (some centres undefined)	-0.78%
CCCCNc1cccc2c1S(=O)(=O)N[C@@H](C)CO2	0.33%
COc1ccc(/C=N/n2nnnc2N)cc1OC	4.82% (active)
CCCCN1C(=O)C(CC(=O)NCc2cccs2)CC(C(=O)N2CCOCC2)=C1C (centres undefined)	0.14%
C[C@H](O)[C@@H]1CN2CCc3ccc(-c4ccc5c(c4)OCO5)cc3[C@@H]2C[C@@H]1N(C)C(=O)C1CCCCC1	-0.49%
Cc1sc(NC(=O)C2=COCCO2)c(C#N)c1C	0.89%
CCCCC(=O)Nc1ccccc1N1CCN(c2ccc(F)cc2)CC1	-1.12%
COc1cccc(-c2cc(CNC(=O)[C@@H](Cc3ccccc3)NC(=O)[C@H]3O[C@@H](n4cnc(C(N)=O)n4)[C@H](O)[C@@H]3O)no2)c1	-0.49%
COc1cccc(CNC(=O)[C@H]2CCCN2C(=O)[C@H]2CCCN2C(=O)C2CCCCC2)c1	-0.24%
Nc1nnnn1CC(=O)N/N=C/c1ccc(-c2cccc(Cl)c2)o1	5.41% (active)
COC(=O)c1sccc1N/N=C(\C)c1ccc(F)c(Cl)c1	-0.14%
COc1ccc(Cl)cc1NC(=O)CN(C)C(=O)c1cn(-c2ccccc2)nc1-c1cccs1	0.13%
COc1ccccc1C1=CC(=O)C[C@H](c2ccc(F)cc2)C1	1.16%
O=C(NC(Cc1ccccc1)C(=O)O)/C(=C\c1ccccc1)NC(=O)c1ccco1 (centres undefined)	-0.85%
COc1ccc(C2=NS(=O)(=O)N(C)C(C(=O)NC(C)c3ccccc3)=C2)cc1 (centres undefined)	4.29%
COc1cc(/C=N/NC(=S)Nc2cccnc2)cc(OC)c1O	4.5%
COc1ccc(/C=C(\NC(=O)c2ccccc2)C(=O)NCCN2CCOCC2)cc1OC	2.05%
O=C(N/C(=C\c1ccc([N+](=O)[O-])cc1)C(=O)N1CCOCC1)c1cccc(Br)c1	2.94%
O=C(c1ccc(Cn2cc([N+](=O)[O-])cn2)o1)N1CCCC1	0.09%
Cn1c(=NC(=O)c2ccco2)sc2cccc(F)c21	4.22%
Cc1cccc(-n2c(O)c(C=Nc3ccccc3N)c(=O)[nH]c2=O)c1	5.11% (active)
Cc1ccc(CC2(C)C(=O)Nc3ccc(OC(F)(F)F)cc32)cc1 (centres undefined)	9.02% (active)
